This is a sample that favours compounds with a hit; in the whole collection about 21% have one here.
DT40 TDP1 no CPT = qHTS for Inhibitors of human tyrosyl-DNA phosphodiesterase 1 (TDP1): qHTS in cells in absence of CPT. DT40 Tdp1-/- hTDP1 cells, no CPT, ATP luminescence, 48 h. 15% of 420,000 active. AID 686978, 2013. Potency, µM (doses to about 46.2 µM), for inactives: top-dose activity change, negative = growth inhibition, usual class: inhibitors; note: potency is the fitted concentration of half-maximal effect; nearly all actives have a fitted effect of over 55% in size
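Camptothecin absent (DMSO only). Human TDP1-complemented DT40 knockout cells, 400 cells/well, 37 °C for minimum 48 hr; ATP measured via CellTiter-Glo, 30 min dark incubation, luminescence.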
ELG1 repair inh = blocks ELG1-dependent DNA repair in HEK293T cells. AID 504467. HEK293T ELG1-luciferase reporter, luminescence, 16 h; DNA damage induced by 5-fluorouridine. Potency, µM (doses to about 46.1 µM), without a hit: at the top dose activity change, negative = inhibition, most hits filed as inhibitors. 2.3% of 330,000 active; note: potency is the fitted concentration of half-maximal effect; nearly all actives have a fitted effect of over 55% in size
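5-Fluorouridine DNA damage + compound/DMSO, 2,000 cells/well, 16 h, 37 °C/5% CO2. ONE-Glo, 30 min RT, luminescence. Readout = decrease in reporter signal.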
TDP1 cell CPT = DT40-hTDP1 cell growth loss with CPT. chicken DT40 Tdp1-/-;hTDP1 cells + 20 nM CPT, ATP luminescence, 48 h. Potency, µM (highest dose often 46.2 µM), for inactives: top-dose activity change, negative = growth inhibition, actives largely listed as inhibitors. 12% of 420,000 active; note: potency is the fitted concentration of half-maximal effect; nearly all actives have a fitted effect of over 55% in size
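Chicken DT40 Tdp1-/- cells complemented with human TDP1, 400 cells/well, exposed to compounds plus 20 nM camptothecin for at least 48 h at 37 C; viability read as ATP content by CellTiter-Glo luminescence.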
Gal4-VP16 FLuc = inhibits Gal4-VP16 luciferase reporter, ROR gamma counter-screen. Drosophila S2 Gal4-VP16 UAS-luciferase, luminescence, 20 h. Potency, µM (doses to about 53.6 µM), for the others: at the top dose activity, negative = inhibition, usual class: inhibitors. 3.5% of 310,000 active. AID 2546;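 note: Gal4-VP16 expression switched on by copper sulfate through the metallothionein promoter; potency is the fitted concentration of half-maximal effect; nearly all actives have a fitted effect of over 50% in size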
RORg inh = ROR gamma (mouse) transcription inhibition | Potency, µM (series often up to 53.6 µM), without a hit: at the top dose activity change, negative = inhibition, usual class: inhibitors | 5.4% of 310,000 active | Drosophila S2 Gal4-RORgamma UAS-luciferase reporter, 20 h | AID 2551 | P51450; note: potency is the fitted concentration of half-maximal effect; nearly all actives have a fitted effect of over 60% in size
Target sequence (P51450 whole entry, looked up, the tested form may be a part): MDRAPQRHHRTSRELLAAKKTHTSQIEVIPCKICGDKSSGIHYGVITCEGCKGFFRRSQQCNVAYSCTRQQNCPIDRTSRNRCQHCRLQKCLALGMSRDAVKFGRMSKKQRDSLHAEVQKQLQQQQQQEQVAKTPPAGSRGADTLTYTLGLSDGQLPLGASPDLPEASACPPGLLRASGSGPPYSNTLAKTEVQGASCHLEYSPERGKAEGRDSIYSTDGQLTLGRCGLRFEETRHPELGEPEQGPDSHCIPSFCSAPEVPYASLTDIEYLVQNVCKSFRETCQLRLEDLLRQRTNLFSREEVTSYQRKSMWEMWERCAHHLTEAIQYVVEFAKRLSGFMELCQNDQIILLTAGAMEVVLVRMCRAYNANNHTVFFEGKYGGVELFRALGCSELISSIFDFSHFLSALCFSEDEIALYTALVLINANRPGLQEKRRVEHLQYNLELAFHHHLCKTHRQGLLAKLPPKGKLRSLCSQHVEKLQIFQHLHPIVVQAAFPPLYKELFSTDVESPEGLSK
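Luciferase reporter read in Schneider cells carrying Gal4-RORγ (mouse) and UAS-Photinus luciferase; cells given compound 1 h before 700 uM copper sulfate induction, then incubated 20 h at ambient temperature.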
IL1B secr inh = inflammasome signaling inhibition, IL-1 beta readout. 4.7% of 360,000 active. THP-1 LPS/ATP IL-1B secretion, AlphaLISA, 16 h; hits give low values. AID 743279. activity change, % at 57.5 µM; in the data active = activity change below about -50%; inconclusive = mostly about -30% to -49%
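THP-1 cells pretreated 1 hr with compounds (up to 57.5 uM final), then stimulated with LPS (250 ng/mL final) plus ATP (1.25 mM final); secreted IL-1B measured by AlphaLISA after 16 hr, decreased signal indicating inhibition.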
* hit, by the source's call; ? = inconclusive; · = no result shown; [ ] = another dose, or the depositor's remark. Unless noted, calls come from the whole dose curve; as a rule, active = well fitted curve in the direction sought with a large enough effect; inconclusive = small, poorly fitted or top-dose-only effect, or another doubt; inactive = no such curve, though single readings can be large; an effect the other way counts as inactive or inconclusive. % is set by controls: 0 for no effect and ±100 for the full control effect.

SMILES	DT40 TDP1 no CPT	ELG1 repair inh	TDP1 cell CPT	Gal4-VP16 FLuc	RORg inh	IL1B secr inh
Cc1ccc(S(=O)(=O)C2(C(=O)Nc3ccc(Cl)c(C(F)(F)F)c3)CC2)cc1	16µM*	·	?	·	·	·
COc1cc2c(cc1OC)CN(Cc1cc(=O)n3cc(C)ccc3n1)CC2	?	6%	-5%	3%	-13%[10 µM]	2
CC(C)[C@H](NC(=O)c1ccc(Cl)cc1)C(=O)Nc1cccc(S(=O)(=O)N2CCOCC2)c1	-23%	·	-19%	·	·	7
COc1ccc(OCc2cc(C(=O)NCCc3ccccc3)no2)c(Cl)c1	10µM*	-13%	7.3µM*	-7%	9%	0
Cc1cccc(/C=N/NC(=O)c2cccc(Cl)c2)n1	16µM*	9%	?	11µM*	7.1µM*	-21
Cc1ccc(OCCn2cc(C(=O)O)c3ccccc32)cc1	-4%	8%	5%	?	0%	-7
COC(=O)/C=C1/SC(=Nc2ccc(Cl)c(Cl)c2)NC1=O	-29%	4%	2%	2%	33%	-8
CCOC(=O)CCCCC1=CC2=CC(=O)C(C)(O)C(=O)C2=CO1 (configuration not stated)	·	·	·	2%[10 µM]	-14%[10 µM]	·
CCN(CC)c1ccc(NC(=O)CSc2nc(C3CC3)nc3ccccc23)cc1C	5.2µM*	-27%	4.1µM*	-19%	5%	-18
COc1cc(C(=O)N2CCC(c3nc4ccccc4o3)CC2)cc(OC)c1OC	-14%	·	?	·	·	·
COc1ccc(CC(=O)N/N=C/c2cc(Br)cs2)cc1OC	?	?	-24%	-22%	?	-5
COc1ccccc1CN1CCN(C2CCN(C(=O)Nc3ccccc3)CC2)C(=O)C1=O	3%	·	-17%	·	·	·
Cc1cccc(CN2CCN(CC(=O)NCCc3ccc(Cl)cc3)C2=O)c1	?	·	-13%	·	·	·
Cc1cc(C)nc(N/N=C/c2sccc2C)n1	?	?	?	-23%	?	46
O=C(NNC(=O)c1ccccc1F)c1ccc(S(=O)(=O)N2CCCCC2)cc1	-13%	1%	-19%	·	·	12
COc1cc2c(cc1OC)-c1nnc(-c3ccco3)n1C1(CCCC1)C2	18µM*	?	?	1%	51%	-22
CCOC(=O)C(C(=O)OCC)c1c([N+](=O)[O-])c(=O)n2c3c(cccc13)CCC2	21µM*	-24%	?	2%	3%	9
O=C(Nc1cc(Cl)ccc1O)c1cc2n(n1)C(C(F)(F)F)CC(c1ccc3c(c1)OCO3)N2 (configuration not stated)	16µM*	?	23µM*	1%[0.365 µM]	-34%	-87*
CCc1ccc(Cn2c(CNS(=O)(=O)c3ccc(Cl)s3)nc3cccnc32)cc1	16µM*	·	16µM*	·	·	·
COc1ccc2c(=O)c3c(=O)n(Cc4ccco4)c(-c4ccc(C)cc4)nc3oc2c1	?	?	?	-1%	-10%	41
CSc1cc(-c2ccco2)oc1C(=O)c1ccco1	-14%	·	4%	·	·	-24
CCOC(=O)c1c(NC(C)=O)sc2c(OCCN(CC)CC)c(Br)ccc12	?	-6%	?	0%	-22%	-3
Cn1ccc2c(N3CCCC3)cc3c(c21)C1CCC3C1 (configuration not stated)	15µM*	·	21µM*	·	·	13
O=C(Nc1ccc(Cl)c(Cl)c1)C1=Cc2ccccc2OC1	23µM*	?	?	-14%	36%	?
COc1ccc(-c2onc(C)c2C)cc1S(=O)(=O)N1c2ccccc2CC1C (configuration not stated)	?	·	23µM*	·	·	·
SMILES	DT40 TDP1 no CPT	ELG1 repair inh	TDP1 cell CPT	Gal4-VP16 FLuc	RORg inh	IL1B secr inh
CN(C)c1ccc(/C=N/NC2=NS(=O)(=O)c3ccccc32)cc1	6%	20%	9%	5.6µM*	4µM*	28
CCc1nn(CC(=O)N2CCN(CC)CC2)c(=O)c2cc3sccc3n12	?	0%	-20%	-5%	-14%	14
COc1cnc(-c2ccccn2)nc1Oc1ccccc1	0.46µM*	-23%	0.46µM*	?	11µM*	15
COc1ccc(Cl)cc1NC(=S)NCCc1c[nH]c2ccccc12	?	-9%	?	7.1µM*	5.6µM*	21
COc1ccc(C2=NS(=O)(=O)N(C)C(C(=O)NC3CCCC3)=C2)cc1OC	?	-18%	?	-1%	1%	-23
CCCC(=O)Nc1ccc(C(=O)NNC(=O)c2cccs2)cc1	3%	17%	?	6%	14%	11
O=C(NCc1cccc(Cl)c1)c1ccc2c(c1)nc1n2CCOC1	?	·	1%	·	·	·
CCOc1ccc(-c2cc(C(=O)N3CCN(c4cccc(C)c4)C(C)C3)c3ccccc3n2)cc1 (configuration not stated)	7.3µM*	·	16µM*	·	·	·
Cc1ccc(SCCNC(=O)c2ccc(C)c(S(=O)(=O)Nc3ccccc3C)c2)cc1	22µM*	2.9µM*	?	-8%	?	-67*
Cc1ccc(-n2cccc2C(=S)N=P(N(C)C)(N(C)C)N(C)C)cc1	1.6µM*	3%	2.1µM*	6.3µM*	2.2µM*	-59*
CCCCCn1c(NCc2ccc(OC)cc2)nc2ccccc21	23µM*	·	16µM*	·	·	·
COc1ccccc1CN1CCN(Cc2ccc3ccccc3c2)CC1	?	-5%	?	-21%	-5%	-3
